Test results reported in PubChem BioAssay (NCI).
Compounds without any hit were thinned out: in the full panel of roughly 79,000, 15% have a hit. Cut-off read from the data, not from the text of the source: active = growth inhibition above about 70%; inactive = the rest.

What was measured:
[1] = NCI Yeast Anticancer Drug Screen. Data for the rad50 strain (AID 155);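 note: 0% = growth of vehicle-only cultures of the same strain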; conditions: S. cerevisiae rad50 strain growth inhibition; at 50.0 µM; stronger effect = higher value
Method in brief: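 Growth of the mutant yeast was measured after compound exposure and referenced to vehicle-treated cultures.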

[2] = NCI Yeast Anticancer Drug Screen. Data for the mec2-1 strain (AID 157); conditions: S. cerevisiae mec2-1 strain, at 50.0 µM, stronger effect = higher value
Method in brief: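 Growth inhibition is read against vehicle-treated controls after compound exposure of the mec2-1 yeast strain, which is defective in DNA damage repair or cell cycle control.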

[3] = NCI Yeast Anticancer Drug Screen. Data for the sgs1 mgt1 strain (AID 161);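 note: 0% = growth of cultures given vehicle only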; conditions: S. cerevisiae sgs1 mgt1 strain, at 50.0 µM, stronger effect = higher value
Method in brief: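 Percent growth inhibition was derived by comparing compound-exposed mutant yeast with vehicle-exposed cultures. The strain carries alterations in DNA damage repair.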

[4] = NCI Yeast Anticancer Drug Screen. Data for the cln2 rad14 strain (AID 165);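 note: 0% = growth equal to vehicle treated cultures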; conditions: S. cerevisiae cln2 rad14 strain, at 50.0 µM, stronger effect = higher value
Method in brief: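 Growth inhibition, relative to vehicle-treated controls, is the read-out. The test organism is a yeast strain with defined genetic alterations, cln2 rad14.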

[5] = NCI Yeast Anticancer Drug Screen. Data for the bub3 strain (AID 167); conditions: S. cerevisiae bub3 mutant strain, at 50.0 µM, stronger effect = higher value
Method in brief: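 Whole-cell yeast assay. The mutant strain was incubated with compounds, and growth inhibition was determined by comparison with vehicle-treated cells.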

[6] = NCI Yeast Anticancer Drug Screen. Data for the mlh1 rad18 strain (AID 175); conditions: S. cerevisiae mlh1 rad18 strain growth inhibition; at 50.0 µM; stronger effect = higher value
Method in brief: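 Cells of a genetically altered yeast strain, deficient in DNA damage repair, were treated with compound. Their growth was then compared with that of vehicle-treated cultures to give inhibition.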

Measured: growth inhibition

Cc1cc(Cl)cc(C(=O)O)c1O
inactive: [1] 5.7% | [2] -9.25% | [3] 0.1% | [4] -12.7% | [5] -8.05% | [6] -8%

N#CCCC1(CCC#N)CCCCCCCCC(CCC#N)(CCC#N)C(=O)C1=O
inactive: [1] -8.7% | [2] -7.2% | [3] -5.15% | [4] 6.65% | [5] 2.4% | [6] 14.7%

CC1=C[P+](c2ccccc2)(c2ccccc2)C=C(C)O1
inactive: [1] 8.9% | [2] 3.55% | [3] 12.6% | [4] 0.65% | [5] 4.5% | [6] 4.25%

FC12CCC(F)(CC1)CC2
inactive: [1] -7.85% | [2] 20.1% | [3] -7.5% | [4] -13.9% | [5] 7.6% | [6] -2.55%

CC1(C)OCC2OC(O)C(OS(=O)(=O)c3ccc([N+](=O)[O-])cc3)C2O1 (stereo not given)
inactive: [1] -5.5% | [2] -2.55% | [3] -0.5% | [4] -33% | [5] -10.9% | [6] -30.3%

COc1cc2ccnc([C@@H](OC(=O)c3ccccc3)c3ccc(OC)c(OC)c3OC)c2cc1OC
inactive: [1] 10.4% | [2] 9.25% | [3] 40.9% | [4] 6.25% | [5] 0.05% | [6] 52.4%

O=C(NCc1ccccc1)C1C2CCC(C2)C1C(=O)NCc1ccccc1 (stereo not given)
inactive: [1] -0.85% | [2] 50.8% | [3] -1.95% | [4] -2.35% | [5] 22.9% | [6] -6.35%

O=C(NCC1CC1)Nc1cccc2ccccc12
inactive: [1] -19.1% | [2] -3.4% | [3] -2% | [4] -54.7% | [5] -14% | [6] -5.1%

O=C(N/N=C/c1ccc(Cl)cc1Cl)c1ccccc1SSc1ccccc1C(=O)N/N=C/c1ccc(Cl)cc1Cl
inactive: [1] -19.1% | [2] 1.55% | [3] -5.45% | [4] -8.1% | [5] -9.75% | [6] 19.8%

COC(=O)C(C(=O)OC)C(c1cccc([N+](=O)[O-])c1)C(N)c1ccccc1 (stereo not given)
inactive: [1] 15.3% | [2] -8.95% | [3] -0.5% | [4] 28.2% | [5] 32.1% | [6] 56.4%

C=C(C)/C=C/S(=O)c1ccccc1 (stereo not given)
inactive: [1] -3.3% | [2] -2.85% | [3] 10.3% | [4] -5.35% | [5] -16.4% | [6] -5.15%

COC(=O)CCC1CCCC(CCC(=O)OC)C1=O (stereo not given)
inactive: [1] -4.9% | [2] 4.55% | [3] -17.6% | [4] -6.1% | [5] -1.1% | [6] -3.3%

CC(=O)c1cc(C(C)(C)C)ccc1O
inactive: [1] 17.8% | [2] 4.8% | [3] 7.8% | [4] 9.65% | [5] 26.1% | [6] 12.8%

CCCC1SCC(C)(C)NC1=O (stereo not given)
inactive: [1] 4.85% | [2] 3.25% | [3] -1.9% | [4] -18.4% | [5] 7.05% | [6] -2.4%

O=C(CCN1C(=O)c2ccccc2C1=O)NCS(=O)(=O)O
inactive: [1] -11.8% | [2] -4.7% | [3] -11.1% | [4] -47.5% | [5] 16.2% | [6] -17.5%

CC1(C(=O)O)CCC(C(=O)Nc2ccccc2)C1(C)C (stereo not given)
inactive: [1] -11.2% | [2] -20.6% | [3] 5.05% | [4] -0.35% | [5] -13.1% | [6] 1.9%

CC(C)CCCC(C)C1CCC2C3CC=C4CC(OC5CCC6(C)C(=CCC7C6CCC6(C)C(C(C)CCCC(C)C)CCC76)C5)CCC4(C)C3CCC12C (stereo not given)
inactive: [1] -0.05% | [2] -12.8% | [3] -17.1% | [4] -10.7% | [5] -1.75% | [6] 4.8%

CCCCC(CC)CSC[N+](C)(CC)CC (stereo not given)
inactive: [1] 45% | [2] 24.8% | [3] 22.4% | [4] 1.5% | [5] 15.9% | [6] 20.6%

CCCCOC(=O)C(C)OP(=O)(OC(C)C(=O)OCCCC)OC(C)C(=O)OCCCC (stereo not given)
inactive: [1] -19.4% | [2] -5% | [3] 9.5% | [4] -26.1% | [5] -0.3% | [6] 16.2%

NC(=O)NCCSC1CCCCC1O (stereo not given)
inactive: [1] -23.1% | [2] -35% | [3] -28.4% | [4] 3.1% | [5] -64.5% | [6] 6.45%
